Laboratory results published in the supplement of paper PMC10670038.
Where a name gives a salt, the structure may show the parent alone. ± gives the standard deviation of the averaged measurements. The full ranking holds about 2,000 compounds; the median of “relative cell viability vs DMSO, compound alone” is about 1.1, and the lowest 2% start at about 0.29. The list comes from a sample in which the lowest values are over-represented; it also holds similar structures and randomly drawn compounds.

What follows are compounds tested on TE10 (assay: relative cell viability vs DMSO, compound alone (fraction); TE10 is an esophageal squamous carcinoma line; higher = less cytotoxic). Details: 2 µM; 48 h.
Description: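 TE10 ESCC cells (1,000/well, 384-well plates) were treated with Selleck bioactive library compounds at 2 uM alone for 48 h. Viability was read by CellTiter-Glo and expressed relative to DMSO wells. Two technical replicates (A, B).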

For Cc1ccc(S(=O)(=O)C=CC#N)cc1, which relative cell viability is on record?
The relative cell viability was 0.063 ± 0.0047.

How did the relative cell viability turn out when CC(C)(C)c1ccc(S(=O)(=O)/C=C/C#N)cc1 was run?
The relative cell viability was 0.0635 ± 0.0029.

Which relative cell viability does the source give for CNc1nc(-c2ccc3c(N)n[nH]c3c2)cc(N2C[C@@H](C(=O)NC3CCCCC3)CC[C@H]2C)n1 here?
Its relative cell viability is 1.05 ± 0.037.

Which relative cell viability does the source give for COc1c(N2C[C@@H]3CCCN[C@@H]3C2)c(F)cc2c(=O)c(C(=O)O)cn(C3CC3)c12 [Moxifloxacin HCl] here?
Its relative cell viability is 1.18 ± 0.016.

With C[C@]12CC[C@@H]3c4ccc(O)cc4CC[C@H]3[C@@H]1CC[C@@H]2OC(=O)CCC1CCCC1 [Estradiol Cypionate] as the compound, how does the relative cell viability read?
The relative cell viability was 1.13 ± 0.085.

Cn1cc(-c2[nH]c3cc(NC(=O)[C@H](N)C4CCCCC4)cc4c3c2C=NNC4=O)cn1 was tested. Which relative cell viability did it give?
Its relative cell viability is 1.05 ± 0.075.

Which relative cell viability does the source give for CCOc1cc([C@@H](CS(C)(=O)=O)N2C(=O)c3cccc(NC(C)=O)c3C2=O)ccc1OC here?
The relative cell viability was 0.887 ± 0.18.

CC(C)c1nc(CN(C)C(=O)N[C@H](C(=O)N[C@@H](Cc2ccccc2)C[C@H](O)[C@H](Cc2ccccc2)NC(=O)OCc2cncs2)C(C)C)cs1 [Ritonavir] was tested. Which relative cell viability did it give?
The relative cell viability was 1.13 ± 0.062.

CC(NC(=O)C(Cc1ccccc1)NC(=O)OCc1ccccc1)C(=O)CF (stereo unspecified) was tested. Which relative cell viability did it give?
The relative cell viability was 1.14 ± 0.064.

CCCC[C@@H](C=O)NC(=O)[C@H](CC(C)C)NC(=O)OCc1ccccc1 [Calpeptin] was tested. Which relative cell viability did it give?
Its relative cell viability is 1 ± 0.021.

How did the relative cell viability turn out when CC(C)C[C@@H](C=O)NC(=O)[C@H](CC(C)C)NC(=O)[C@H](CC(C)C)NC(=O)OCc1ccccc1 was run?
The relative cell viability was 0.0786 ± 0.0013.

For CCCCC(=O)O[C@]1(C(=O)CO)[C@@H](C)C[C@H]2[C@@H]3CCC4=CC(=O)C=C[C@]4(C)[C@@]3(F)[C@@H](O)C[C@@]21C [Betamethasone valerate (Betnovate)], which relative cell viability is on record?
The relative cell viability was 0.865 ± 0.078.

Which relative cell viability does the source give for COc1cc(Nc2nc3ccccc3nc2NS(=O)(=O)c2ccc(NC(=O)c3ccc(C)c(OC)c3)cc2)cc(OC)c1 here?
Its relative cell viability is 1.15 ± 0.067.

Which relative cell viability does the source give for O=C(c1cn(Cc2cncn2Cc2ccc(Br)cc2)cc1-c1cccc2ccccc12)N1CCOCC1 here?
Its relative cell viability is 0.958 ± 0.015.

Which relative cell viability does the source give for CCc1cc(/C(C)=N/OCc2ccc(C3CCCCC3)c(C(F)(F)F)c2)ccc1CN1CC(C(=O)O)C1 [BAF312 (Siponimod)] here?
Its relative cell viability is 1.1 ± 0.07.

With O=C(O)c1cc(/N=N/c2ccc(O)c(C(=O)O)c2)ccc1O [Olsalazine Sodium] as the compound, how does the relative cell viability read?
Its relative cell viability is 1.12 ± 0.12.

With CC(=O)N[C@@H](CC(C)C)C(=O)N[C@@H](CC(C)C)C(=O)N[C@H](C=O)CCCNC(=N)N [Leupeptin Hemisulfate] as the compound, how does the relative cell viability read?
Its relative cell viability is 1.09 ± 0.015.

With CCCCC(C=O)NC(=O)C(CC(C)C)NC(=O)C(CC(C)C)NC(C)=O (stereo unspecified) as the compound, how does the relative cell viability read?
The relative cell viability was 0.266 ± 0.011.

For CC(C)CCNC(=O)[C@H](CC(C)C)NC(=O)[C@H]1O[C@@H]1C(=O)O [Loxistatin Acid (E-64C)], which relative cell viability is on record?
Its relative cell viability is 1.1 ± 0.019.

How did the relative cell viability turn out when Cc1ccc(C(=O)Nc2cccc(C(F)(F)F)c2)cc1Nc1nc(-c2cccnc2)nc2c1cnn2C was run?
Its relative cell viability is 1.13 ± 0.043.

For Cc1cnc(NC(=O)C2=C(O)c3ccccc3S(=O)(=O)N2C)s1 [Meloxicam], which relative cell viability is on record?
The relative cell viability was 1.11 ± 0.045.

For CC(=O)O[C@]1(C(C)=O)CC[C@H]2[C@@H]3C[C@H](C)C4=CC(=O)C=C[C@]4(C)[C@@]3(F)[C@@H](O)C[C@@]21C [Fluorometholone Acetate], which relative cell viability is on record?
The relative cell viability was 0.914 ± 0.099.

Which relative cell viability does the source give for CCCCC(=O)O[C@H]1CC[C@H]2[C@@H]3CCc4cc(O)ccc4[C@H]3CC[C@]12C [Estradiol valerate] here?
Its relative cell viability is 1.07 ± 0.1.

Cc1ccc(NC(=O)c2ccc(CN3CCN(C)CC3)cc2)cc1Nc1nc(-c2cccnc2)cs1 [Masitinib (AB1010)] was tested. Which relative cell viability did it give?
Its relative cell viability is 1.084 ± 0.0069.

For CC(C)(C)c1cc(NC(=O)Nc2ccc(-c3cn4c(n3)sc3cc(OCCN5CCOCC5)ccc34)cc2)no1 [Quizartinib (AC220)], which relative cell viability is on record?
Its relative cell viability is 0.594 ± 0.04.

Which relative cell viability does the source give for O=C(O)CCNC(=O)c1ccccc1 [Betamipron] here?
The relative cell viability was 1.08 ± 0.022.

For CN(NC(=O)CC(=O)NN(C)C(=S)c1ccccc1)C(=S)c1ccccc1 [Elesclomol (STA-4783)], which relative cell viability is on record?
The relative cell viability was 0.181 ± 0.013.

Which relative cell viability does the source give for O=C(O)c1ccccc1 [Benzoic Acid] here?
The relative cell viability was 1.09 ± 0.0064.

How did the relative cell viability turn out when CC1(C)O[C@@H]2[C@@H](CO[C@@]3(COS(N)(=O)=O)OC(C)(C)O[C@@H]23)O1 [Topiramate] was run?
Its relative cell viability is 1.29 ± 0.052.

For C[C@@H]1CN(CC(=O)Nc2ccc3c(c2)Cc2cccc(-c4cc(=O)cc(N5CCOCC5)o4)c2S3)C[C@H](C)O1, which relative cell viability is on record?
The relative cell viability was 1.17 ± 0.021.

How did the relative cell viability turn out when Cc1cc(C)cc(NC(=O)Cc2ccc(OC(C)(C)C(=O)O)cc2)c1 [Efaproxiral Sodium] was run?
Its relative cell viability is 1.11 ± 0.012.

Which relative cell viability does the source give for O=C(Nc1ccccc1)c1ccccc1O [Salicylanilide] here?
The relative cell viability was 1.07 ± 0.059.

Which relative cell viability does the source give for CC(ONC(=O)c1cc(C(F)(F)F)cc(C(F)(F)F)c1)C(=O)Nc1ccc(Cl)cc1 (stereo unspecified) here?
The relative cell viability was 1.07 ± 0.024.

With O=C(Nc1cc(C(F)(F)F)cc(C(F)(F)F)c1)c1cc(Cl)ccc1O as the compound, how does the relative cell viability read?
Its relative cell viability is 0.18 ± 0.0024.

For C=CC(=O)Nc1cccc(Oc2nc(Nc3ccc(N4CCN(C)CC4)cc3)ncc2Cl)c1, which relative cell viability is on record?
Its relative cell viability is 0.758 ± 0.011.

Which relative cell viability does the source give for C[C@H]1O[C@@H](O[C@H]2[C@@H](O)C[C@H](O[C@H]3[C@@H](O)C[C@H](O[C@H]4CC[C@@]5(C)[C@H](CC[C@@H]6[C@@H]5C[C@@H](O)[C@]5(C)[C@@H](C7=CC(=O)OC7)CC[C@]65O)C4)O[C@@H]3C)O[C@@H]2C)C[C@H](O)[C@@H]1O [Digoxin] here?
The relative cell viability was 0.603 ± 0.013.

For Nc1nc(=O)n([C@@H]2CS[C@H](CO)O2)cc1F [Emtricitabine], which relative cell viability is on record?
The relative cell viability was 1.06 ± 0.076.

How did the relative cell viability turn out when CCn1c2ccccc2c2cc(Nc3ccnc(NCCCN4CCOCC4)n3)ccc21 was run?
Its relative cell viability is 1.2 ± 0.076.

With COc1ccc(-c2nc(N3CCOCC3)c3sc(CN(C)c4ncc(C(=O)NO)cn4)cc3n2)cn1 as the compound, how does the relative cell viability read?
Its relative cell viability is 0.0746 ± 0.0025.

Which relative cell viability does the source give for CS(=O)(=O)N1CCN(Cc2cc3nc(-c4cccc5[nH]ncc45)nc(N4CCOCC4)c3s2)CC1 here?
The relative cell viability was 0.483 ± 0.0077.

Cc1c(CN2CCN(C(=O)[C@H](C)O)CC2)sc2c(N3CCOCC3)nc(-c3cnc(N)nc3)nc12 was tested. Which relative cell viability did it give?
The relative cell viability was 0.317 ± 0.021.

For C[C@@H](Oc1ccc2[nH]nc(/C=C/c3cnn(CCO)c3)c2c1)c1c(Cl)cncc1Cl, which relative cell viability is on record?
Its relative cell viability is 0.712 ± 0.01.

Cc1nc(Nc2n[nH]c3c2CN(C(=O)N[C@H](CN(C)C)c2ccccc2)C3(C)C)c2sccc2n1 was tested. Which relative cell viability did it give?
The relative cell viability was 0.789 ± 0.037.

For COc1cccc2cc(-c3nc([C@H]4CC[C@H](C(=O)O)CC4)n4ncnc(N)c34)[nH]c12, which relative cell viability is on record?
Its relative cell viability is 0.667 ± 0.0089.

How did the relative cell viability turn out when Cc1cc(N2CCOCC2)ccc1Nc1nc(NC2CCCCC2)c2[nH]cnc2n1 was run?
Its relative cell viability is 1.098 ± 0.0034.

Cc1cccc(CC(=O)N2CCc3c2ccc(-c2cn(C)c4ncnc(N)c24)c3F)n1 was tested. Which relative cell viability did it give?
Its relative cell viability is 1.01 ± 0.047.
